Source: PubChem BioAssay AID1159580 (chemical genetic matrix, 2015)
Where “and” joins values, the source holds several entries; their conditions need not be identical. Equal values may be shown once. Out of some 5,500 compounds screened, about 2,000 (36%) were called active. Not shown: some 18% with an inconclusive outcome. Rule as the data show it: active = normalized growth mostly below about 0.91 (no sharp cut-off); inconclusive = no clear call, values can overlap the other calls; inactive = mostly above about 0.92. The list shows a part of the results.

Assay: chemical genetic growth profiling, strain panel (AID 1159580);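 also: tested at 20 µM; growth read once vehicle control cultures reached saturation at 30 °C; 1 = growth at the plate median or of vehicle wells; lower values mean less growth of the strain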
Conditions: S. cerevisiae deletion strains, growth OD

Measured: normalized growth

CC(=O)Nc1c(I)cc(I)c(C(=O)O)c1I
inactive: locus YAL013W, strain DEP1, hits give low values 0.992 | locus YAL021C, strain ccr4, hits give low values 0.986 | locus YAL026C, strain drs2, hits give low values 0.995 | locus YAL030W, strain snc1, hits give low values 0.978 | locus YBL061C, strain skt5, hits give low values 0.974 | locus YBR009C, strain hhf1, hits give low values 0.992 | locus YBR021W, strain FUR4, hits give low values 1.02 | locus YBR023C, strain chs3, hits give low values 0.979 | locus YBR171W, strain sec66, hits give low values 0.967 | locus YBR229C, strain ROT2, hits give low values 0.983 | locus YBR231C, strain swc5, hits give low values 0.971 | locus YBR279W, strain paf1, hits give low values 0.985 | locus YCL011C, strain gbp2, hits give low values 0.994 | locus YCL016C, strain dcc1, hits give low values 0.994 | locus YCL029C, strain bik1, hits give low values 0.994 | locus YCL069W, strain vba3, hits give low values 0.98 | locus YCR088W, strain abp1, hits give low values 0.978 | locus YDL005C, strain med2, hits give low values 0.967 | locus YDL035C, strain GPR1, hits give low values 1.01 | locus YDL040C, strain nat1, hits give low values 0.976 | locus YDL074C, strain BRE1, hits give low values 1.02 | locus YDL101C, strain DUN1, hits give low values 0.99 | locus YDL134C, strain PPH21, hits give low values 0.983 | locus YDL185W, strain tfp1, hits give low values 0.987 | locus YDL192W, strain arf1, hits give low values 0.999 | locus YDR001C, strain nth1, hits give low values 0.991 | locus YDR069C, strain doa4, hits give low values 0.959 | locus YDR101C, strain arx1, hits give low values 0.995 | locus YDR137W, strain rgp1, hits give low values 0.967 | locus YDR150W, strain NUM1, hits give low values 0.996 | locus YDR159W, strain sac3, hits give low values 0.967 | locus YDR162C, strain NBP2, hits give low values 1.02 | locus YDR195W, strain ref2 0.91 | locus YDR297W, strain sur2, hits give low values 0.994 | locus YDR318W, strain mcm21, hits give low values 0.995 | locus YDR334W, strain swr1, hits give low values 0.976 | locus YDR335W, strain msn5, hits give low values 0.988 | locus YDR388W, hits give low values 0.988 | locus YDR392W, strain spt3, hits give low values 1.03 | locus YDR502C, strain sam2, hits give low values 0.996 | locus YEL003W, strain gim4, hits give low values 0.978 | locus YEL037C, strain rad23, hits give low values 0.975 | locus YEL061C, strain CIN8 (second series), hits give low values 0.966 | locus YEL061C, strain CIN8, hits give low values 0.999 | locus YER015W, strain faa2, hits give low values 0.99 | locus YER016W, strain bim1, hits give low values 0.979 | locus YER110C, hits give low values 0.989 | locus YER111C, strain swi4, hits give low values 0.981 | locus YER155C, strain BEM2 (second series), hits give low values 0.977 | locus YER155C, strain BEM2, hits give low values 0.986 | locus YER167W, strain BCK2, hits give low values 0.992 | locus YFR010W, strain ubp6, hits give low values 0.965 | locus YGL078C, strain dbp3, hits give low values 0.995 | locus YGL086W, strain mad1, hits give low values 0.981 | locus YGL167C, strain pmr1, hits give low values 0.971 | locus YGL173C, strain kem1, hits give low values 0.99 | locus YGL227W, strain vid30, hits give low values 0.971 | locus YGL240W, strain doc1, hits give low values 0.974 | locus YGL248W, strain PDE1, hits give low values 0.986 | locus YGL253W, strain hxk2, hits give low values 0.979 | locus YGR078C, strain PAC10, hits give low values 1.05 | locus YGR135W, strain pre9, hits give low values 0.994 | locus YGR229C, strain SMI1, hits give low values 1.06 | locus YGR252W, strain gcn5, hits give low values 0.986 | locus YHR013C, strain ard1, hits give low values 0.987 | locus YHR027C, strain rpn1, hits give low values 0.982 | locus YHR030C, strain SLT2, hits give low values 0.991 and 1.01 | locus YHR079C, strain IRE1 (second series), hits give low values 0.998 | locus YHR079C, strain IRE1, hits give low values 1 | locus YHR094C, strain hxt1, hits give low values 0.989 | locus YHR129C, strain ARP1, hits give low values 0.991 | locus YHR142W, strain chs7, hits give low values 0.987 | locus YHR200W, strain rpn10, hits give low values 0.991 | locus YIL066C, strain RNR3, hits give low values 1 | locus YIL073C, strain SPO22, hits give low values 1.01 | locus YIL125W, strain kgd1, hits give low values 0.992 | locus YIR030C, strain dcg1, hits give low values 0.992 | locus YJL092W, strain hpr5, hits give low values 0.973 | locus YJL095W, strain BCK1 (second series), hits give low values 0.978 | locus YJL095W, strain BCK1, hits give low values 1.01 | locus YJL115W, strain asf1, hits give low values 0.963 | locus YJL129C, strain trk1, hits give low values 0.946 | locus YJL134W, strain LCB3, hits give low values 0.994 | locus YJL154C, strain vps35, hits give low values 0.964 | locus YJL164C, strain tpk1, hits give low values 0.995 | locus YJL166W, strain qcr8, hits give low values 0.971 | locus YJL168C, strain set2, hits give low values 0.99 | locus YJL187C, strain SWE1 (second series), hits give low values 0.995 | locus YJL187C, strain SWE1, hits give low values 0.983 | locus YJR043C, strain POL32, hits give low values 1.03 | locus YJR066W, strain TOR1, hits give low values 0.963
